# Test results taken from PubChem BioAssay (NCI).
# Values joined by “and” are separate entries in the source; they are usually repeats but may differ in a detail not shown here. Identical values can stand only once. The panel holds about 83,000 compounds, 20% with a hit somewhere; the sample as a whole holds those more often.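 Method: cells in 96-well plates; compound added at one concentration; 48 h incubation; percent growth measured; values under 10 scored active.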 Unmarked numbers belong to inactive results. Active and inactive are the calls of the source.
# Tested on: MDA-MB-468 breast
# Assay: NCI-60 one-dose screen, 48 h (100 = growth as untreated, 0 = no growth, -100 = all killed)
# Settings: 10 µM unless noted
row,SMILES,growth
1,CN1[C@@H]2CC[C@H]1/C(=C\c1ccccc1)C(=O)/C2=C/c1ccccc1,16.2%
2,O=C(NO)c1ccc(CNc2cccc3nc(C4CC4)n(-c4ccccc4)c(=O)c23)cc1,22.3%
3,C=CCOC(=O)C(=O)OCC=C,104%
4,COc1cc2cc(Oc3ccc(NC(=O)Nc4ccc(Cl)c(Cl)c4)cc3)c(C)nc2cc1OC,-16.7% (active)
5,COc1cccc(/C=N\NC(=O)c2ccncc2)c1O,64.4%
6,O=C1NCCc2c1noc2-c1ccccc1,99.2%
7,COc1cc(-c2nc(-c3nc4cc(C(=O)c5ccccc5)ccc4[nH]3)cc3c2[nH]c2ccccc23)cc(OC)c1OC,93%
8,O=C(O)c1cn(C2CC2)c2cc(N3CCN(C(=O)C[n+]4cccc5ccccc54)CC3)c(F)cc2c1=O,71.4%
9,COc1cccc(Cn2cc3c(c2)-c2oncc2CC3)c1,1.66% (active)
10,O=C(/C=C/c1ccc(Cl)cc1)c1cccc(OCCCOc2cccc(C(=O)/C=C/c3ccc(Cl)cc3)c2)c1,92.9%
11,OC(c1cc(-c2ccc(C(F)(F)F)cc2)nc(C(F)(F)F)c1)C1CCCCN1 (stereo unspecified),-88.4% (active) and -89.6% (active) and -76.3% (active)
12,CCNCCNc1cc(-c2ccc(C#N)cc2)c(C#N)c2nc3ccccc3n12,-14.1% (active)
13,COc1ccc(-c2cnc3ccnn3c2-c2cc(OC)c(OC)c(OC)c2)cc1,2.83% (active)
14,CCOC(=O)CCCC(=O)OCC,116%
15,CNCCCNc1nc2ccccc2c2c(=O)c3cc(F)ccc3sc12,-57.3% (active)
16,COc1ccccc1C1OC2=Nc3cc(C)c(C)cc3NC2C1=O (stereo unspecified),66.2%
17,Cc1cnc(N)nc1OCC(C)(C)CNC(=O)c1cccc(-c2ccc(S(=O)(=O)Nc3ccc4c(c3)N(C(=O)C3CC3)CCC4)cc2)c1,22.6%
18,CCN(CC)c1ccc(CNc2cc(C)nc3ccc(OC)cc23)cc1,2.98% (active)

row,SMILES,growth
1,Cc1ccc(-c2nc(N3CCN(CC(=O)Nc4ccc(Cl)cc4)CC3)c3ccccc3n2)cc1,93.3%
2,Cn1cc(-c2csc(-c3cn(C)c4ccc(Br)cc34)n2)c2cnccc21,-68.4% (active)
3,O=C(CCCCCCN1CC(=O)N2[C@@H](c3cccc(Br)c3)c3[nH]c4ccccc4c3C[C@H]2C1=O)NO,28.1%
4,Cc1ccnc(Nc2nc3ccccc3[nH]2)n1,119%
5,CN1CCN(c2nc(-c3csc(-c4cccs4)n3)cc3ccccc23)CC1,20.3%
6,COc1ccc2nc(-c3ccc(Cl)cc3)cc(C(=O)N3N=C(c4ccc(N)cc4)CC3c3ccccc3)c2c1 (stereo unspecified),30.9%
7,COc1cc2c(c(OC)c1OC)-c1ccc(NNC(=S)N(Cc3cccc(C[N+](Cc4cccc(CNC56CC7CC(CC(C7)C5)C6)c4)(Cc4cccc(CNC56CC7CC(CC(C7)C5)C6)c4)Cc4cccc(CN(C(=S)NNc5ccc6c(cc5=O)[C@@H](NC(C)=O)CCc5cc(OC)c(OC)c(OC)c5-6)C56CC7CC(CC(C7)C5)C6)c4)c3)C34CC5CC(CC(C5)C3)C4)c(=O)cc1[C@@H](NC(C)=O)CC2 (stereo partly specified),-52.7% (active)
8,COc1cccc(C(=O)NCCNc2cc(-c3cn(-c4ccccc4)nc3-c3cccc(OC)c3)ccn2)c1,48.9%
9,CC(c1ccccn1)C(C)(O)C(C)c1ccccn1 (stereo unspecified),106%
10,COC(=O)c1c2c(c(C)[n+]([O-])c1C)C(=O)C(NCc1cccc(OC)c1)=CC2=O,-21.3% (active)
11,NC(=O)N1CCOCC1,111%
12,O=C(OCC(O)C(=O)NC12CC3CC(CC(C3)C1)C2)c1cccc(Br)c1 (stereo unspecified),99.9%
13,C=C1CCC2C(C)(CO)C(O)CCC2(C)C1CC(NCc1ccccc1)C1=CCOC1=O (stereo unspecified),98.9%
14,CONC1=Nc2cc(NC(N)=NCc3ccccc3)c(N(C)C3CCCCC3)cc2OC1,-23.4% (active)
15,COc1cc2c(cc1-c1c(C)noc1C)ncc1nc(C3CCC(F)(F)CC3)n([C@H](C)COC(F)F)c12,33.6%
16,CCC/C=C(/C(C)=O)C(=O)OCC,88.3%
17,Nc1ccc(C2=NN(c3ccccc3)C(c3ccc(Cl)cc3)C2)cc1 (stereo unspecified),62.6%
18,COc1cc(-c2cc3ncccc3c3nc(OCCN(C)C)c4cccnc4c23)cc(OC)c1OC,-6.09% (active)
